Most compounds without a hit are left out; they make up all but 10% or so of the library.
PLK1 PBD inh = PLK1 (human) polo-box domain binding inhibition; P53350; Plk1 PBD binding of FITC phosphopeptide, fluorescence polarization; Potency, µM, without a hit: max response, negative = inhibition, usual class: inhibitors; hit rate 2.8% among 360,000; AID 720504; further: potency means the concentration at half of the fitted maximal effect; series mostly up to about 57 µM; nearly all actives have a fitted effect of over 65% in size
CCT modulator = cytosolic chaperonin activity modulation | purified chaperonin ATPase assay, HTRF ADP detection, 30 min | activity change, % (concentration not given with the values), hits read low | hit rate 0.3% among 360,000 | AID 651819; in the data active means activity change below about -30%
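We incubate TRiC, 40 or 20 nM final, with library compounds at 76 uM and 10 uM ATP for 30 min at 37 °C. ADP formed is detected with Transcreener HTRF reagents after 30 min at room temperature.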
MmCpn inh = blocks the Methanococcus maripaludis chaperonin Mm-Cpn. purified Mm-Cpn ATPase, ADP Transcreener TR-FRET. Potency, µM (top dose mostly 76.9 µM), inactives show at the top dose activity, negative = inhibition, actives largely listed as inhibitors. hit rate 0.031% among 330,000. AID 504842; further: potency means the concentration at half of the fitted maximal effect; nearly all actives have a fitted effect of over 80% in size
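Quantitative HTS used 25 nM Mm-CPN and 10 uM ATP in magnesium/KCl Tris buffer, pH 7.4, with 1 mM DTT. Hydrolysis ran 30 min at 37°C; ADP was read by HTRF.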
VDR inh = blocks the human vitamin D receptor | P11473 | VDR-SRC2-3 peptide fluorescence polarization, 2 h | Potency, µM, without a hit: max response, negative = inhibition, hits mostly inhibitors | hit rate 0.93% among 400,000 | AID 504847; further: potency means the concentration at half of the fitted maximal effect
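FP read-out; VDR + SRC2-3 coactivator peptide; 23 nl compound by pintool; 2 h RT incubation; reagents held at 4 deg C, protected from light.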
Sfp PPTase inh = inhibitors of Bacillus subtilis Sfp phosphopantetheinyl transferase; Q9F4F7; Biochemical Sfp PPTase activity, qHTS; Potency, µM, without a hit: largest response in the series, negative = inhibition, actives largely listed as inhibitors; hit rate 3.5% among 310,000; AID 1490;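 further: the enzyme is Sfp with the accession as filed and its product quenches rhodamine fluorescence; potency means the concentration at half of the fitted maximal effect; 0% = enzyme reaction without inhibitor and -100% = no enzyme wells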
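Sfp 15 nM + cpd, 15 min RT; start w/ rhodamine-CoA 5 uM, BHQ-2-YbbR 12.5 uM (final); 50 mM Hepes pH 7.6, 10 mM MgCl2, 0.01% NP-40, 0.01% BSA; read 525/598 nm at 0 and 30 min.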
G9a block = blocks human histone lysine methyltransferase G9a; Q96KQ7; G9a H3K9 monomethylation, AlphaScreen, 2 h; Potency, µM (doses to about 102 µM), without a hit: at the highest dose activity, negative = inhibition, hits mostly inhibitors; hit rate 8.8% among 350,000; further: potency means the concentration at half of the fitted maximal effect; nearly all actives have a fitted effect of over 75% in size
Target sequence (Q96KQ7 913-1193 limits assumed): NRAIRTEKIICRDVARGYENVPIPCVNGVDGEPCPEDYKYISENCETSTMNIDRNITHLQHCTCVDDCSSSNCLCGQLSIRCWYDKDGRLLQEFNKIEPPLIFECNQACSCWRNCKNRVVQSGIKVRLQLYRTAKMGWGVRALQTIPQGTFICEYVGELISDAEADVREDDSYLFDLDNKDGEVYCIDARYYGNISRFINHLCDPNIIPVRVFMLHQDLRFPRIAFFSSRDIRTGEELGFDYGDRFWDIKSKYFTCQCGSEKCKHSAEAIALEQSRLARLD
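Chemiluminescent proximity detection of H3K9 monomethylation, read after 10 min bead incubation in the dark. Reaction: 20 nM G9a, 500 nM biotin-H3K9 peptide, 20 uM SAM cofactor, 2 h, room temperature, following 15 min enzyme-compound preincubation.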
An asterisk follows results filed as active; ? = inconclusive; . = no result given; [ ] = another dose, or the depositor's remark. Unless noted, the call rests on the fitted dose curve; in most records, active means well fitted curve in the direction sought with a large enough effect; inconclusive means small, poorly fitted or top-dose-only effect, or another doubt; inactive means no such curve, though single readings can be large; an effect the other way counts as inactive or inconclusive. Unless noted, on the % scale 0 is the no-effect control and ±100 the full control effect.

SMILES	PLK1 PBD inh	CCT modulator	MmCpn inh	VDR inh	Sfp PPTase inh	G9a block
CS(=O)(=O)CCSc1ncccc1C(=O)NCc1cccs1	-5%	1	-3%	-18%	23%	1%
CN(C)c1ccc(O)c2c1C[C@H]1C[C@H]3[C@@H](N(C)C)C(=O)C(C(N)=O)=C(O)[C@]3(O)C(=O)C1=C2O	.	.	.	16%	14%	8.9µM*
Clc1ccc2nc(-c3ccc(Br)o3)c(Nc3ccc4c(c3)OCCO4)n2c1	.	.	.	-15%	.	-24%[59 µM]
Cc1ccccc1-n1c(-c2ccncc2)n[nH]c1=S	-16%	0	1%	-9%	?	?
O=C(Nc1nnc(-c2ccco2)o1)c1cccc(N2C(=O)CCC2=O)c1	-4%	0	-2%	-8%	-54%	16µM*
Cc1occc1C(=O)N/N=C/c1ccccn1	-1%	-1	-2%	15%	63µM*	.
O=C(OCc1nnc(-c2cccs2)o1)c1cccnc1Cl	-10%	1	-1%	-17%	.	?
Cc1ccc(-c2noc(C3CC(=O)N(c4ccc5c(c4)OCCO5)C3)n2)cc1 (stereo unspecified)	.	.	.	12%	.	4%[59 µM]
NC(=S)Nc1nc2ccccc2s1	-13%	-2	1%	-5%	50µM*	55%
O=c1[nH]c2ccc(Cl)cc2c(-c2ccccc2)c1N1CCOCC1	-20%	-3	-1%	-6%	-7%	-2%[59 µM]
Cc1ccc2c(=O)cc(C(=O)Nc3ccc(S(=O)(=O)N4CCCCCC4)cc3)oc2c1C	.	.	.	6%	.	-28%[59 µM]
COC(=O)c1ccc(=O)c2nc3/c(=C/O)c(O)cc(=O)c3[nH]c12	19µM*	-1	-6%	-11%	?	0.79µM*
CC(C)(C)C1CCc2c(sc3nc(-c4cc5cc(Cl)ccc5oc4=O)[nH]c(=O)c23)C1 (stereo unspecified)	.	.	.	15%	.	-17%[59 µM]
NC(=S)c1ccc[n+]([C@@H]2O[C@@H](COP(=O)([O-])OP(=O)(O)OC[C@H]3O[C@@H](n4cnc5c(N)ncnc54)[C@H](OP(=O)(O)O)[C@H]3O)C(O)C2O)c1 (stereo partly specified)	.	.	.	.	.	18µM*
Cc1ccc(CNC(=O)CCCN2C(=O)CCn3nc(-c4cccn4C)cc32)cc1	.	.	.	8%	.	-9%[59 µM]
COc1ccc(CCNC(=O)C2CCN(c3nc4ccccc4nc3C(F)(F)F)CC2)cc1OC	.	.	.	6%	.	9%[59 µM]
O=C(CSc1ccc(-c2ccco2)nn1)NCc1ccc(Cl)cc1	-14%	3	-8%	-10%	-29%	?
COc1ccc(C(=O)Nc2nc3ccccc3s2)c(OC)c1	3.4µM*	-4	-2%	?	3%	-17%
Nc1nc(-c2cc3c(cc2Cl)OCCO3)cs1	-2%	1	1%	5%	2%	14µM*
COc1ccccc1OCC(=O)Nc1cc(S(=O)(=O)N2CCOCC2)ccc1N1CCCCC1	24µM*	1	-19%	-24%	.	.
CCN(C(=O)CN1C(=O)COc2ccc(S(=O)(=O)N3CCCCCC3)cc21)c1cccc(C)c1	24µM*	0	0%	?	-5%	13%
CCc1cc(C(=O)Nc2ccc(S(=O)(=O)NC3=NCCCCC3)cc2)sc1C	-19%	-2	-10%	-2%	.	40µM*
NCCC[C@@H](CC(=O)N[C@@H]1CCCC[C@H]1C(=O)N[C@H](CC(=O)N[C@@H](CCC(=O)O)CC(=O)O)Cc1c[nH]c2ccccc12)NC(=O)C[C@H](Cc1c[nH]c2ccccc12)NC(=O)[C@@H]1CNCC[C@H]1N	.	.	.	0%	-1%	.
Cc1ccc(S(=O)(=O)Nc2cccc(C(=O)NCC(C)(C)N3CCOCC3)c2)cc1F	0%	-1	1%	-11%	.	5%[0.501 µM]
Cc1cc2ccccn2c1C(=O)c1cccc([N+](=O)[O-])c1	-10%	0	-3%	-4%	1%	40µM*
CC(C)c1cnc2c(c1SCC(=O)N1CCCCC1)c(=O)n(C)c(=O)n2C	.	.	.	19%	.	?
COc1ccc(OC)c(S(=O)(=O)Nc2cccc(-c3ccc(N4CCCCC4)nn3)c2)c1	.	.	.	-25%	.	3.5µM*

Screens: PubChem, National Center for Advancing Translational Sciences (NCATS)
